The list is not random: actives were taken first. Their share in the collection is about 6.8%.
TSG101-PTAP inh – blocks PTAP/TSG101 interaction to inhibit HIV-1 budding; 340,000 tested, under 10 active; Q99816; Fluorescence polarization, FITC-PTAP peptide / Tsg101 binding; AID 493005; Potency, µM (titrated, usually from 115 µM), most hits filed as inhibitors; active = well fitted inhibition curve with a large enough effect in the main read-out, with a control signal flat, not every such curve was filed as active; inconclusive = small, poorly fitted or top-dose-only effect, or effect the other way, or a change in a side signal; inactive = no such curve, though single readings can be large or run the other way
Target sequence (Q99816 whole entry, looked up): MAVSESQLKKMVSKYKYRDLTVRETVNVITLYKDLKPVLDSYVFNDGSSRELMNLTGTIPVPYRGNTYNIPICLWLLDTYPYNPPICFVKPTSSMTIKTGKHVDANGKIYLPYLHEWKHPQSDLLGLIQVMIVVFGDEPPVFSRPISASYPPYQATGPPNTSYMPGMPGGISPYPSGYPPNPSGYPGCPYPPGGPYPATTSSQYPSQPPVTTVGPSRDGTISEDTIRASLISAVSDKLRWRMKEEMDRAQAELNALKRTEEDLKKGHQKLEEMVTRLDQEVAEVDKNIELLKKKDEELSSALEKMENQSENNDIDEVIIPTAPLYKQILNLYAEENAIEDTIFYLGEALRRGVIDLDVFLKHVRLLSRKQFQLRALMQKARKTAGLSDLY
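Fluorescence polarization binding of Tsg101 binding domain (10 uM final) to FITC-labeled PTAP peptide (50 nM final) in HEPES pH 7.5 buffer with NaCl, Tween 20, EDTA, TCEP. Compounds added before peptide; binding 20 min at RT.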
MCF10A rereplic – inducers of DNA re-replication in MCF 10A breast cells | AID 624296 | Potency, µM (titrated, usually from 46.1 µM), actives largely listed as activators | 350,000 compounds, 2.9% hits | MCF 10A DNA re-replication, Hoechst nuclear intensity, 48 h; note: nearly all actives have a fitted effect of over 50% in size
PINK1 expr mod – changes PINK1 expression; 410,000 compounds, 0.2% hits; PINK1 immunofluorescence, high-content cytometry, 24 h; Potency, µM (series often up to 76.6 µM), usual class: activators; active = well fitted activation curve with a large enough effect; inconclusive = small, poorly fitted or top-dose-only effect; cell line not stated here; note: nearly all actives have a fitted effect of over 65% in size
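A stable cell line was treated with compounds at 5 concentrations for 24 hours, with CCCP as control. PINK1 levels and mitochondrial localization were measured by immunofluorescence with mitochondrial, cell and nuclear markers after fixation, read by laser-scanning cytometry.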
KB-V1 cytotox – KB-V1 MDR subline cytotoxicity | 400,000 compounds, 3.4% hits | Potency, µM (highest dose often 46.1 µM), actives largely listed as cytotoxic | KB-V1 MDR cells viability, CellTiter-Glo, 72 h | AID 1347076; note: nearly all actives have a fitted effect of over 60% in size
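KB-V1, DMEM (no phenol red) + 10% FBS; cpd pin-transferred, titration series; 72 h, 37 degrees C; CellTiter-Glo, luminescence. Data normalized, curve-fit.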
SW480 rereplic – inducers of DNA re-replication in SW480 colon cancer cells; 340,000 compounds, 1.8% hits; SW480 DNA re-replication, Hoechst DNA content imaging, 48 h; AID 624297; Potency, µM (series often up to 46.1 µM), usual class: activators; note: nearly all actives have a fitted effect of over 55% in size
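Per well, 250 cells were exposed to pinned compound for 48 hr. Nuclear DNA was visualised with Hoechst (40 min, 37 C) and total object intensity recorded by fluorescence scanning.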
KB-3-1 cytotox – kills parental KB-3-1 adenocarcinoma cells; KB-3-1 viability, CellTiter-Glo ATP luminescence, 72 h; Potency, µM (doses to about 46.1 µM), actives largely listed as cytotoxic; 400,000 compounds, 1.4% hits; note: nearly all actives have a fitted effect of over 60% in size
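Here the drug-naive KB-3-1 line serves as comparator for MDR sub-line selectivity; cells received compound titrations, 72 h at 37 °C, then CellTiter-Glo readout.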
Each line names hits and unclear results; the compound was inactive in the other large screens; ! = not active in a repeat. Unless noted, calls come from the whole dose curve; as a rule, active = well fitted curve in the direction sought with a large enough effect; inconclusive = small, poorly fitted or top-dose-only effect, or another doubt; inactive = no such curve, though single readings can be large; an effect the other way counts as inactive or inconclusive.

COc1ccc(-c2nc(CN3C(=O)CN=C(c4ccccc4)c4ccccc43)c(C)o2)cc1OC	none (no result: TSG101-PTAP inh, MCF10A rereplic, SW480 rereplic)
ClCCN(CCCl)c1ccc(C=Cc2ccncn2)cc1	MCF10A rereplic 15µM, SW480 rereplic inconclusive
Nc1nc(N)nc(NC2CC2)n1	none (no result: TSG101-PTAP inh, PINK1 expr mod, KB-V1 cytotox, KB-3-1 cytotox)
COc1ccc2c(c1)[nH]c1c(C)nccc12	MCF10A rereplic inconclusive, KB-V1 cytotox 23µM!, SW480 rereplic inconclusive, KB-3-1 cytotox inconclusive
Cc1cccc(NP(=O)(Oc2ccccc2F)Oc2ccccc2F)c1	TSG101-PTAP inh inconclusive, MCF10A rereplic inconclusive, PINK1 expr mod inconclusive, KB-V1 cytotox 18µM, SW480 rereplic inconclusive, KB-3-1 cytotox inconclusive
CCN(CC)C(=O)c1ccc(NC(=O)c2cccc(S(=O)(=O)N3CCN(C)CC3)c2)cc1	none (no result: KB-V1 cytotox, KB-3-1 cytotox)
CCCCCCC(=O)c1c(O)n(-c2ccc(OC)cc2)c(=O)[nH]c1=O (tested in a mixture with another compound)	KB-V1 cytotox 8.2µM
CCCN(CCC)c1c([N+](=O)[O-])cc(C(F)(F)F)cc1[N+](=O)[O-]	none (no result: TSG101-PTAP inh, MCF10A rereplic, KB-V1 cytotox, SW480 rereplic, KB-3-1 cytotox)
O=C1NC(=O)N(Cc2ccccc2)C(=O)/C1=C/C=C/c1ccco1	MCF10A rereplic 4.1µM, SW480 rereplic 18µM, KB-3-1 cytotox 15µM
CCN(CC)c1ccc(N=Cc2c(O)n(-c3ccccc3C)c(=O)[nH]c2=O)cc1	PINK1 expr mod inconclusive
CCOc1cc(CNCCc2c[nH]c3ccccc23)cc(Cl)c1OCC	KB-V1 cytotox inconclusive, SW480 rereplic inconclusive, KB-3-1 cytotox inconclusive
Cc1nc2cnc(N3CCNCC3)nc2n(C)c1=O	none (no result: TSG101-PTAP inh, MCF10A rereplic, KB-V1 cytotox, SW480 rereplic, KB-3-1 cytotox)
CCOC(=O)c1c(NC(=O)C(c2ccccc2)c2ccccc2)sc2c1C1CCN2CC1	MCF10A rereplic inconclusive, KB-V1 cytotox 23µM, SW480 rereplic inconclusive, KB-3-1 cytotox inconclusive
CCCCCC1C(=O)O[C@H](C)[C@@H](NC(=O)c2cccc(NC=O)c2O)C(=O)OC(C)C1OC(=O)CC(C)C (stereo partly drawn)	none (no result: TSG101-PTAP inh, MCF10A rereplic, KB-V1 cytotox, SW480 rereplic, KB-3-1 cytotox)
Cc1cc(=O)oc2c1c(C)nn2-c1nn[nH]n1	MCF10A rereplic inconclusive, SW480 rereplic inconclusive
C=C1C(C)C2C(Cc3ccccc3)NC(=O)C23OC(=O)/C=C/C(O)CCCC(C)C/C=C/C3C1O (stereo not drawn)	MCF10A rereplic 6.5µM, PINK1 expr mod inconclusive, KB-V1 cytotox inconclusive, SW480 rereplic 9.2µM, KB-3-1 cytotox inconclusive
Cc1cc(NC(=O)CCl)nn1C	MCF10A rereplic inconclusive, KB-V1 cytotox 21µM, SW480 rereplic inconclusive, KB-3-1 cytotox 13µM
CCOc1ccc(CN(CCc2ccc3c(c2)OCO3)Cc2cc(OC)ccc2O)cc1	none (no result: TSG101-PTAP inh, MCF10A rereplic, SW480 rereplic)
O=Cc1c(C(=O)O)n(Cc2ccccc2Cl)c2ccccc12	none
CCCCCCn1c(N)c(C(=O)NCCN2CCOCC2)c2nc3ccccc3nc21	MCF10A rereplic 0.82µM, KB-V1 cytotox inconclusive, SW480 rereplic 21µM, KB-3-1 cytotox inconclusive
C=CC[C@@H](CC(=O)N(CCO)Cc1ccccc1)C(=O)NC[C@@H](OC(=O)[C@@H](CC=C)CC(=O)OC(C)(C)C)c1ccccc1	none
COc1ccc(C(=O)Nc2ccccc2-c2nnn(CC(=O)Nc3ccc4c(c3)OCCO4)n2)cc1	MCF10A rereplic 16µM, KB-V1 cytotox inconclusive
C[C@@H]1O[C@@H](O[C@H]2C[C@@H](O)[C@]3(CO)[C@H]4[C@H](O)C[C@]5(C)[C@@H](C6COC(=O)C6)CC[C@]5(O)[C@@H]4CC[C@]3(O)C2)[C@H](O)[C@H](O)[C@H]1O (stereo partly drawn)	MCF10A rereplic inconclusive, KB-V1 cytotox 1.6µM, SW480 rereplic 5.2µM, KB-3-1 cytotox inconclusive
CCCCc1nc2ccccc2c(=O)n1-c1cccc(OC)c1	none (no result: TSG101-PTAP inh, MCF10A rereplic, SW480 rereplic)
Cc1ccc(NC(=O)COC(=O)/C=C/c2ccco2)cc1S(=O)(=O)N(C)C	SW480 rereplic inconclusive
CC(C)c1ccc(C(O)P(=O)(OCc2ccccc2)c2ccc(N(C)C)cc2)cc1 (stereo not drawn)	MCF10A rereplic inconclusive
Cc1cc(C)n2nc(SCC(=O)N3CCC4(CC3)OCCO4)nc2n1	none (no result: TSG101-PTAP inh)
CCOC(=O)c1c(N)n(Cc2ccco2)c2nc3ccccc3nc12	none
CCOC(=O)c1c(NC(=O)c2c(N)n(CCCOC)c3nc4ccccc4nc23)sc2c1CCCC2	MCF10A rereplic inconclusive (no result: PINK1 expr mod)
COc1cc2c(cc1O)C[C@H]1NCCc3cc4c(c-2c31)OCO4	MCF10A rereplic 18µM, SW480 rereplic inconclusive, KB-3-1 cytotox inconclusive

Screening data from PubChem BioAssay.
